# A selection: hits, their analogues and other compounds. The true share with any hit is near 4.1%.
# MEKK2mut PB1 HTS: MEK5 binding signal on mutant MEKK2 PB1, primary screen, biochemical, multiplex bead flow cytometry, Alexa488-MEK5; percent response, % at 10 µM; actives 0.35% (n = 290,000); Alexa488-MEK5 binding to MEKK2 mutant; AID 1530, 2009; in the data active means percent response above about 24%, passing the limit was not always enough
# CHT block: inhibitors of human choline transporter CHT; CHT-expressing cells, membrane potential dye, choline response; hits give low values; B-score at 10 µM; actives 0.86% (n = 310,000); AID 488975, 2010;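 active means B-score over 3 SD under the library average, and starting fluorescence ratio not unusually high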;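 further: choline stimulus applied at its EC90 after an EC20 pre-addition; B-score computed on integrated fluorescence ratio after choline addition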
# MEKK2wt PB1 HTS: modulators of MEK5 binding to wildtype MEKK2, primary screen, biochemical, multiplex bead flow cytometry, Alexa488-MEK5; Mitogen-activated protein kinase kinase kinase 2 (Homo sapiens), Q9Y2U5; AID 1531, 2009; actives 1.1% (n = 290,000); Alexa488-MEK5 binding to MEKK2 WT; actives lie on both sides; binding response (% of control), % at 10 µM; in the data active means binding response below about 67% or above about 130%
# CHT allo act: CHT positive allosteric modulators, primary screen, cell-based, membrane potential dye, choline EC20 | High affinity choline transporter 1 (Homo sapiens), Q9GZV3 | CHT-expressing cells; hits give high values; LV-AA mutant CHT in HEK293 cells | B-score at 10 µM | actives 0.49% (n = 310,000);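 active means initial fluorescence not abnormally high and integrated response B-score, plate-corrected, over 3 SD above library mean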
# MEKK3 PB1 HTS: modulators of MEKK3-MEK5 PB1 binding, primary screen, biochemical, wildtype MEKK3, multiplex bead flow cytometry, Alexa488-MEK5; Mitogen-activated protein kinase kinase kinase 3 (Homo sapiens), Q99759; bead-based flow cytometry, Alexa488-MEK5 binding to MEKK3; actives lie on both sides; 0 = blocked by unlabeled MEK5, 100 = vehicle; actives 1.4% (n = 290,000); binding response (% of control), % at 10 µM;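 active means binding response more than 3 SD above or below the average of its plate-row segment, actives on both sides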;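 further: Alexa488 bead fluorescence after subtracting the streptavidin-only scavenger bead signal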
# Target sequence (Q99759 whole entry, looked up): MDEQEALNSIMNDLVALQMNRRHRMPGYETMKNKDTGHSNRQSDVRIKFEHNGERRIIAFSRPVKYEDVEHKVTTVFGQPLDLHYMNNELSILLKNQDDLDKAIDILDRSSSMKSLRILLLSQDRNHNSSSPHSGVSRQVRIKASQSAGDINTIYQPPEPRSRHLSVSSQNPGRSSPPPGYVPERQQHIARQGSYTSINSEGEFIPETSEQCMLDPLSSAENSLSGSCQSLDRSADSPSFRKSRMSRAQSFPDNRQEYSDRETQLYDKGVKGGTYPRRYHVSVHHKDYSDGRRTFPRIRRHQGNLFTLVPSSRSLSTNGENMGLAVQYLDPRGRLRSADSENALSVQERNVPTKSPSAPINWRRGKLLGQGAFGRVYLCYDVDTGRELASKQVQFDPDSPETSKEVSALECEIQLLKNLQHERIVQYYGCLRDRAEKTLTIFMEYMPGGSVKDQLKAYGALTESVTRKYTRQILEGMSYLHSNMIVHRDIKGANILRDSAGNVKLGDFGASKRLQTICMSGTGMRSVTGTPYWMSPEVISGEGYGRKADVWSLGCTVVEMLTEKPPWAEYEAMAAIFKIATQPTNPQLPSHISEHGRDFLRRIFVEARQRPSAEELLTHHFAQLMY
# SUMO Mot1 rescue: yeast Mot1-301 growth rescue at high temperature, primary screen, SUMOylation pathway inhibitor project, S. cerevisiae, ATP luminescence, 38.5C; S. cerevisiae Mot1-301 growth rescue; percent above DMSO median, 100 means doubled; growth rescue, % at 18.8 µM; actives 1% (n = 320,000); AID 2716, 2010;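 active means every valid replicate shows activation above 250% relative to neutral control wells; inactive means the rest, any valid replicate at or below 250%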;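 further: OY570 slx delta 5 strain wells were the positive control but not used for scaling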
# MEKK2wt confirm: modulators of MEK5 binding to wildtype MEKK2, confirmation, biochemical, single concentration, multiplex bead flow cytometry | binding response (% of control), % at 10 µM | actives 2.4% (n = 5,900) | shares compounds with MEKK3 PB1 HTS | Alexa488-MEK5 binding to MEKK2 WT; actives lie on both sides; in the data active means binding response below about 16% or above about 210%; inactive means in between
# MEKK2mut-MEK5: mutant MEKK2 PB1-MEK5 binding signal retest – biochemical, single concentration, multiplex bead flow cytometry, confirmation; Alexa488-MEK5 binding to MEKK2 mutant; actives 2% (n = 5,900); percent response, % at 10 µM; shares compounds with MEKK3 PB1 HTS; in the data active means percent response mostly above about 71%, no sharp cut-off; inactive means mostly below about 38%;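 further: higher means compound restores mutant binding toward wildtype level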
# MEKK3 confirm: MEKK3 wild-type PB1 binding to MEK5, inhibitors, confirmation, biochemical, bead multiplex flow cytometry, single concentration, wildtype; binding response (% of control), % at 10 µM; actives 1.8% (n = 5,900); Alexa488-MEK5 binding to MEKK3; hits give low values; shares compounds with MEKK3 PB1 HTS;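 active means binding response below 72% of control, or above a set upper limit, though filed actives all read lower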;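 further: 100% = DMSO only wells and 0% = binding blocked by excess unlabeled MEK5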
# An asterisk follows results filed as active; i = inactive; nt = no result shown; [ ] = remark or other dose.
SMILES,MEKK2mut PB1 HTS,CHT block,MEKK2wt PB1 HTS,CHT allo act,MEKK3 PB1 HTS,SUMO Mot1 rescue,MEKK2wt confirm,MEKK2mut-MEK5,MEKK3 confirm
CC(=O)O[C@@H]1[C@@H](OC(C)=O)[C@H](n2ccc3cc([N+](=O)[O-])ccc32)OC[C@@H]1OC(C)=O,4.0,i,102.0,i,109.0,125.2,nt,nt,nt
O=S(=O)(NC1=NCCCCC1)c1ccc2ccccc2c1,-1.0,i,103.0,i,109.0,3.8,nt,nt,nt
CCCCCCCCCC[n+]1cccc2c3ccccc3ccc21,10.0,nt,213.0*,nt,119.0,nt,150.0,22.0,102.0
Cc1[nH]nc2c1C1(CCC3(CC1)OCCO3)C(C#N)=C(N)O2,-20.0,i,-3.0*[inhibitor],i,1.0*[inhibitor],5.5,104.0,12.0,103.0
CC/C(=C\c1oc2cc3ccccc3cc2[n+]1CC)Nc1ccccc1,464.0*,i,389.0*,i,135.0*,-2.3,92.0,-88.0*[inhibitor],81.0
COc1ccc2[nH]c(C)c(CCNC(=S)Nc3cccc(C)c3)c2c1,-14.0,i,1.0*[inhibitor],i,1.0*[inhibitor],-24.2,93.0,-6.0,98.0
O=C(NCc1ccccc1)C1CCC(CNc2c(N3CCCCC3)c(=O)c2=O)CC1 (stereo not drawn),-7.0,i,77.0,i,70.0*[inhibitor],-8.8,102.0,2.0,103.0
CCOC(=O)CSC1=NC(=O)/C(=C/c2ccc(OC)cc2)S1,-2.0,i,99.0,i,96.0,31.3,nt,nt,nt
COc1ccc2oc(C(=O)Nc3ccc(S(=O)(=O)N(C)C4CCN(C)CC4)cc3)c(C)c2c1,17.0,i,157.0*,i,107.0,-9.8,159.0,28.0,105.0
O=C1CN(C(=O)COc2c(F)c(F)cc(F)c2F)c2ccccc2N1,2.0,i,100.0,i,94.0,1.2,nt,nt,nt
Clc1ccc(/C(Cc2nc3ccccc3[nH]2)=N\Nc2ccccc2)cc1,42.0,i,153.0*,i,110.0,-16.2,138.0,13.0,108.0
Oc1cc2c(cc1O)C1c3ccc(O)c(O)c3OCC1(O)C2 (stereo not drawn),-2.0,i,97.0,i,99.0,-18.2,nt,nt,nt
Cc1cc(NCCCCO)n2c(nc3ccccc32)c1C#N,nt,i,nt,i,nt,-14.8,nt,nt,nt
CCCn1c(SC(C(=O)Nc2cccc(OC)c2)c2ccccc2)nc2ccccc2c1=O (stereo not drawn),0.0,i,110.0,i,142.0*,-0.8,96.0,-5.0,97.0
O=C(Nc1ccc(C(F)(F)F)cc1)c1cc(S(=O)(=O)NCC2COc3ccccc3O2)ccc1F (stereo not drawn),1.0,i,123.0,i,136.0*,0.8,122.0,13.0,103.0
COc1cc(CNCCSc2nnnn2C)cc(Br)c1OCc1ccccc1,15.0,i,120.0,i,104.0,77.8,nt,nt,nt
CCC[C@@H]1C[C@@H](C(=O)N[C@@H](C2O[C@H](SC)[C@H](O)[C@@H](O)[C@H]2O)[C@H](C)Cl)N(C)C1 (stereo partly drawn),1.0,i,54.0,i,50.0*[inhibitor],150.6,97.0,-6.0,101.0
O=C(/C=C\Nc1ccc(Cl)cn1)c1ccc(Br)cc1,-10.0,i,87.0,i,92.0,-3.4,nt,nt,nt
COc1cc(OC)c(-c2nnc(-c3ccc(OC)c(OC)c3OC)o2)cc1OC,-12.0,i,66.0,i,58.0,7.8,nt,nt,nt
Cc1c(C2(O)CCCCC2)[nH]c2cc(C(F)(F)F)ccc12,nt,nt,nt,nt,nt,139.6,nt,nt,nt
C#CCNC(=O)C1=C[C@H](C2CCCCC2)[C@@H](CCCO)[C@H](OCC)O1,2.0,i,104.0,i,99.0,162.2,nt,nt,nt
O=C(O)c1cc(-c2cccnc2)nc2ccc(Br)cc12,-17.0,i,79.0,i,95.0,-3.7,nt,nt,nt
CCCCCCNC(=O)N[C@@H](C(=O)NCCC[C@H]1CN2C(=NC[C@@H]2Cc2ccccc2)N1CCc1cccc(OC)c1)C(C)C,46.0*,i,201.0*,i,109.0,-9.2,169.0,49.0,104.0
CCNC(=S)N1CCN(C(=O)C(Cc2ccccc2)NC(C)=O)CC1 (stereo not drawn),2.0,i,103.0,i,102.0,13.9,nt,nt,nt
COCc1cc(C)nc(SCC(=O)N2CCC(C)CC2)c1C#N,-37.0,i,8.0*[inhibitor],i,6.0*[inhibitor],-5.6,112.0,7.0,106.0
SMILES,MEKK2mut PB1 HTS,CHT block,MEKK2wt PB1 HTS,CHT allo act,MEKK3 PB1 HTS,SUMO Mot1 rescue,MEKK2wt confirm,MEKK2mut-MEK5,MEKK3 confirm
Cc1ccc2c(c1)c1c(n2CC(O)Cn2c(C)nc3ccccc32)CCCC1 (stereo not drawn),27.0*,i,133.0,i,108.0,25.4,123.0,14.0,105.0
CCCCn1c(N)c(-c2nc3ccccc3s2)c2c([N+](=O)[O-])nn(C)c(=O)c21,-3.0,i,100.0,i,82.0*[inhibitor],-3.6,112.0,5.0,97.0
CC(Sc1nnc(C2CC2)n1Cc1ccccc1)C(=O)N1CCNC1=O (stereo not drawn),nt,nt,nt,nt,nt,4.7,nt,nt,nt
Cc1ccc(NC(=O)c2c3c(nc4ccccc24)CCC3)cc1,-2.0,i,84.0,i,72.0*[inhibitor],-28.1,107.0,5.0,103.0
Cc1ccc(NC(=O)c2ccc(CN3CCN(C)CC3)cc2)cc1Nc1nccc(-c2cccnc2)n1,nt,i,nt,i,115.0,279.0,nt,nt,103.0
CNc1ccc(Br)cc(C(=O)/C=C/c2ccc3c(c2)OCO3)c1=O,-10.0,i,66.0*[inhibitor],i,91.0,6.0,100.0,1.0,102.0
CCCc1nc(SCC(=O)c2ccc(F)cc2)c2ccccc2n1,-2.0,i,97.0,i,99.0,13.5,nt,nt,nt
CCOC(=O)c1cnc2c(cnn2C)c1NCCCN(C)C,6.0,i,104.0,i,107.0,nt,nt,nt,nt
Cc1cc(C(=O)O)cc(S(=O)(=O)NNC(=O)c2cccs2)c1C,12.0,i,100.0,i,100.0,-1.4,nt,nt,nt
C=C1C(=O)[C@@]23[C@H](O)C[C@@H]4C(C)(C)CC[C@H](O)[C@@]4(C)[C@@H]2CC[C@@H]1[C@H]3O,5.0,i,96.0,i,98.0,16.8,nt,nt,nt

# Compound activity: PubChem, several laboratories
